Screens as filed in PubChem.
This is a sample that favours compounds with a hit; in the whole collection about 21% have one here.
Pf growth 48h: P. falciparum growth inhibition at 48 hours (one generation); P. falciparum luciferase growth in erythrocytes, 48 h; Potency, µM (top dose mostly 28.7 µM), inactives show at the top dose activity change, negative = inhibition, hits mostly inhibitors; actives 5.9% (n = 310,000); active means well fitted inhibition curve with a large enough effect; inconclusive means small, poorly fitted or top-dose-only effect, or another doubt; inactive means no such curve, though single readings can be large or run the other way; further: potency means the concentration at half of the fitted maximal effect; on the % scale 0 is the no-effect control and ±100 the full control effect
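Luminescence readout; reporter = integrated firefly luciferase in P. falciparum. RBC culture at 2% hematocrit, 0.1% parasitemia final, 37 C/5% CO2; decreased signal taken as growth inhibition.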
SARS PLpro yeast: inhibitors of SARS-CoV papain-like protease in yeast. S. cerevisiae expressing SARS-CoV PLpro, growth rescue. actives 0.19% (n = 330,000). Potency, µM (series often up to 32.9 µM), for inactives: top-dose activity, positive = growth rescue, actives largely listed as activators; further: potency means the concentration at half of the fitted maximal effect; 0% is about no effect; nearly all actives have a fitted effect of over 55% in size
CHX counter: counter-screen for Shiga toxin inhibitors: cycloheximide protein synthesis inhibition; max response, %; cell reporter, cycloheximide protein synthesis inhibition counterscreen; AID 2314; actives 12% (n = 300,000); in the data active means max response mostly above about 13%, no sharp cut-off; inactive means mostly below about 14%; further: read at 38.3 µM for the half of the compounds with a filed dose; 0% is about no effect
Pf growth 96h: P. falciparum growth inhibition at 96 hour, primary screen for plastid delayed-death inhibitors. P. falciparum luciferase reporter growth, 96 h. Potency, µM (doses to about 28.7 µM), for the others: at the top dose activity change, negative = inhibition, most hits filed as inhibitors. actives 6.9% (n = 320,000). AID 504834; active means well fitted inhibition curve with a large enough effect; inconclusive means small, poorly fitted or top-dose-only effect, or another doubt; inactive means no such curve, though single readings can be large or run the other way; further: potency means the concentration at half of the fitted maximal effect; on the % scale 0 is the no-effect control and ±100 the full control effect
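Luminescence readout: decreased luciferase signal marks inhibited growth of reporter-expressing P. falciparum in infected red cells (2% hematocrit, 0.05% parasitemia final), exposed to compound two generations (96 h, 37 C, 5% CO2).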
NS1 inh: inhibitors of influenza NS1 protein function. Potency, µM (doses to about 46.1 µM), for the others: at the top dose activity, positive = more growth. actives 0.4% (n = 270,000); further: potency means the concentration at half of the fitted maximal effect; actives are rising curves; nearly all actives have a fitted effect of over 50% in size
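Recovery from NS1-induced slow growth read by OD600 in budding yeast switched to galactose assay medium (pH 6.0, -URA) at 1:100 dilution. Compound 23 nl per well; the matching strain lacking NS1 serves as control.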
Shiga inhibitor: blocks Shiga toxin action in Vero cells | Vero cells, Shiga toxin protein synthesis inhibition reporter | inhibition, % at 38.7 µM | actives 9.2% (n = 290,000); in the data active means inhibition mostly above about 28%, no sharp cut-off; inactive means mostly below about 43%; further: 0% is about no effect
* marks the source's active call; other numbers are inactive results; i = inactive; ? = inconclusive; . = not tested or not shown; + = active, no number. Unless noted, the call rests on the fitted dose curve.

SMILES | Pf growth 48h | SARS PLpro yeast | CHX counter | Pf growth 96h | NS1 inh | Shiga inhibitor
COc1ccc(CNC(=O)CCCn2nc(C)n3ccnc3c2=O)cc1 | 4% | 3% | -2 | 10% | -2% | 3
N#CC1=C(N)OC2=C(CCc3ccccc32)C1c1ccccc1 (stereo not given) | 12µM* | -13% | 12 | 27% | -25% | -6
COc1ccc2cc3cc(C(=O)NCc4cccnc4)oc3nc2c1 | ? | 1% | 15 | ? | . | 41
C/C(=N/NS(=O)(=O)c1ccc(C)cc1)P(=O)(O)O | . | . | . | . | -11% | .
COc1ccccc1CN1C[C@@H]2C[C@@H](c3[nH]c4ccc(C)cc4c3C)N3CCC[C@@]23C1=O | 7.4µM* | 0% | 7 | -14% | 1% | -10
CC(C)NC(=O)CC1C(=O)N(Cc2ccccc2)C(C)c2nc3ccccc3n21 (stereo not given) | -2% | -6% | -6 | -24% | . | -8
CCOc1ccccc1NC(=O)C1=C(C)NC(=S)NC1c1cccs1 (stereo not given) | -23% | 0% | 6 | -16% | 12% | -2
Cc1nnc(NC(=O)c2ccccc2Br)s1 | 65% | ? | 24* | 58% | -17% | 92
N/C(=N\OC(=O)COc1ccc(Cl)cc1Br)c1ccncc1 | i | -3% | 64* | 108% | 0% | 137*
COc1cccc(CN(C)C(=O)COc2ccc(C(=O)c3ccc(Cl)cc3)cc2)c1OC | ? | -4% | -3 | ? | 10% | 13
C[C@@H]1CC[C@H]2[C@H](C)C3[C@H](C[C@H]4[C@@H]5CC=C6C[C@@H](O)CC[C@@]6(C)[C@@H]5C[C@@H](O)[C@]34C)N2C1 (stereo not given in full) | . | . | . | . | -6% | .
CCc1cc(C(=O)N2CCCC(CCC(=O)N3CCN(c4ccccn4)CC3)C2)no1 (stereo not given) | -23% | 0% | -2 | -9% | -1% | 6
O=c1cc(NCc2ccco2)[nH]c(=O)n1-c1ccc(Br)cc1 | -7% | 20% | -1 | 9.3µM* | 12% | 1
COc1ccc(CNC(=O)CCCC(=O)Nc2cccc(Br)c2)cc1 | -8% | 1% | 2 | -8% | -14% | -10
OC(CNCc1ccco1)COc1ccccc1 (stereo not given) | 5% | 1% | 2 | -1% | 2% | 24
CN(CC(=O)Nc1ccccc1Br)C(=O)CCCSc1nc2ccccc2[nH]1 | -19% | 28% | . | ? | . | .
COc1ccc(-n2ccc3ccccc32)cc1 | 42% | 0% | 25* | 33% | -2% | 32
CCOc1ccc(N(CC(=O)NC2CCCCC2C)S(=O)(=O)c2c(C)noc2C)cc1 (stereo not given) | ? | -3% | 14* | ? | -4% | 16
CCCC(=O)N1CCCC(c2nc(-c3cccc(OC)c3)no2)C1 (stereo not given) | -12% | -1% | 32* | -26% | -3% | 77*
CCC(C)(C)n1nnnc1CN(Cc1ccc(Cl)cc1)Cc1ccco1 | 10µM* | -25% | 1 | ? | -49% | 12
O=C(CC1Sc2ccccc2NC1=O)OCc1cc(=O)oc2cc(O)ccc12 (stereo not given) | -12% | -8% | 1 | 4.7µM* | 19% | 19
CN(C)S(=O)(=O)c1ccc2c(c1)nc(CCC(=O)NCCc1ccc(Cl)cc1)n2C | ? | 0% | -2 | ? | -8% | 9
COc1cc(NC(=O)c2ccc3snnc3c2)cc(OC)c1 | 72% | -1% | 29* | 73% | 2% | 23
Cc1ccc(F)cc1NC(=O)CSc1nnc(CNC(=O)c2ccco2)n1C | 31% | -3% | . | -1% | . | .
O=S(=O)(NCC(c1ccc2c(c1)OCO2)N1CCN(c2ccccc2)CC1)c1ccccc1 (stereo not given) | 7.4µM* | -2% | . | ? | . | .
SMILES | Pf growth 48h | SARS PLpro yeast | CHX counter | Pf growth 96h | NS1 inh | Shiga inhibitor
CCn1c2ccccc2c2cc(/C=N/NC(=O)c3ccc(O)cc3)ccc21 | ? | 0% | 26* | 13% | ? | +
Cc1ccc(NC(=O)c2cc(=O)[nH]c3ccccc23)cc1C | 34% | 3% | -2 | ? | 5% | -4
COc1ccccc1-c1n[nH]c(=S)n1Cc1ccco1 | -4% | -3% | -3 | 17% | . | 1
COc1ccc(NC(=O)CN(C)C(=O)CCNC(=O)c2ccccc2OC)cc1 | -1% | . | . | -4% | . | .
O=C(COC(=O)C1=Cc2ccccc2OC1)NC1CCCC1 | 9% | -2% | 17* | 8% | -3% | 5
Cc1ccc2c(c1)c(C)cc[n+]2Cc1ccccc1 | 0.37µM* | 23% | 0 | 0.19µM* | 2% | -5
Cc1cc(C)c2nc(NC(=O)[C@@H](NC(=O)c3cccc(S(=O)(=O)N4CCOCC4)c3)C(C)C)sc2c1 | 9.3µM* | 1% | 32* | 6.6µM* | 6% | 64*
